Screening results deposited in PubChem by National Center for Advancing Translational Sciences (NCATS).
This is one part of a sample in which hits are shown more often than they occur.
LmPK inhibitor = qHTS Assay for Inhibitors of Leishmania Mexicana Pyruvate Kinase (LmPK) | Q27686 | purified LmPK, Kinase-Glo ATP luminescence, 1 h | Potency, µM (series often up to 57.5 µM), for the others: top-dose activity change, negative = inhibition, most hits filed as inhibitors | actives 0.37% (n = 290,000) | AID 1721, 2009; also: potency is read from the fitted curve at half-maximal effect; % is scaled to controls: 0 for no effect and ±100 for the full control effect
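In 50 mM imidazole pH 7.2 with 7 mM MgCl2, LmPK (0.1 nM) turned over PEP (0.5 mM) and ADP (0.1 mM) for 1 h at room temperature. Luciferase read-out of ATP.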
FBPA Giardia inh = qHTS Assay for Inhibitors of Fructose-1,6-bisphosphate Aldolase from Giardia Lamblia. purified Giardia FBPA. A8B2U2. actives 0.71% (n = 290,000). Potency, µM (series often up to 59.6 µM), for the others: at the top dose activity, negative = inhibition, usual class: inhibitors; also: potency is read from the fitted curve at half-maximal effect; % is scaled to controls: 0 for no effect and ±100 for the full control effect; nearly all actives have a fitted effect of over 55% in size
Target sequence (A8B2U2 whole entry, looked up): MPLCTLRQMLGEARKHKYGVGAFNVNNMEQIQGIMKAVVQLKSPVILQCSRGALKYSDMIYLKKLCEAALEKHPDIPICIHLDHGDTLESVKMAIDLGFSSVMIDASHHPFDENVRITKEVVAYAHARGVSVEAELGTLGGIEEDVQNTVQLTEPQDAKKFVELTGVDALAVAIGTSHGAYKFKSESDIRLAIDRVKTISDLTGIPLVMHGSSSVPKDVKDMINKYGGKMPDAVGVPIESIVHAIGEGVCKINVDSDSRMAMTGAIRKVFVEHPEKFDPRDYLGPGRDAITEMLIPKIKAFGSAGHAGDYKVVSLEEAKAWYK
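40 nM FBPA preincubated 10 min at RT with compound (up to 57.5 uM final), then substrate plus GAPDH/TPI/NAD/arsenate coupling and diaphorase/resazurin added. Fluorescence read after 20 min at RT, 525/598 nm.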
Cycloheximide cs = Cycloheximide Counterscreen for Small Molecule Inhibitors of Shiga Toxin; cell reporter, cycloheximide protein synthesis inhibition counterscreen; max response, %; actives 12% (n = 300,000); in the data active = max response mostly above about 13%, no sharp cut-off; inactive = mostly below about 14%; also: read at 38.3 µM for the half of the compounds with a filed dose; 0% is about no effect
Shiga toxin inh = A qHTS for Small Molecule Inhibitors of Shiga Toxin | actives 9.2% (n = 290,000) | AID 2315, 2010 | Vero cells, Shiga toxin protein synthesis inhibition reporter | inhibition, % at 38.7 µM; in the data active = inhibition mostly above about 28%, no sharp cut-off; inactive = mostly below about 43%; also: 0% is about no effect
RE007 growth inh = qHTS Assay for Inhibitors of the HIV-1 protein Vpr | actives 0.21% (n = 360,000) | Potency, µM (highest dose often 92.2 µM), for the others: top-dose activity change, negative = less growth, usual class: inhibitors | S. pombe RE007 Vpr strain, BacTiter-Glo ATP luminescence, 24 h; active = well fitted falling curve with a large enough effect; inconclusive = small, poorly fitted or top-dose-only effect; inactive = no such curve, though single readings can be large or run the other way; also: potency is read from the fitted curve at half-maximal effect; % is scaled to controls: 0 for no effect and ±100 for the full control effect; nearly all actives have a fitted effect of over 50% in size
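Fission yeast RE007 carrying one integrated HIV-1 vpr copy, seeded at OD 0.01 in PMG+AL medium with 23 nL pinned compound. Grown 24 h at 30 degrees; viability read by BacTiter-Glo luminescence after 5 min.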
TbPYK inhibitor = qHTS of Trypanosoma Brucei Inhibitors | actives 0.12% (n = 410,000) | TbPYK enzyme, Kinase-Glo Plus ATP luminescence, 45 min | pyruvate kinase (Trypanosoma brucei), Q57TT1 | AID 624173, 2012 | Potency, µM (highest dose often 76.8 µM), for inactives: at the top dose activity, negative = inhibition, usual class: inhibitors; also: potency is read from the fitted curve at half-maximal effect; % is scaled to controls: 0 for no effect and ±100 for the full control effect; nearly all actives have a fitted effect of over 50% in size
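Luminescence from Kinase-Glo Plus, added after a 45-minute room-temperature reaction, served as the end-point read-out. The enzyme and substrate were preincubated with compound before ADP (130 uM final) initiated turnover. Concentration-effect curves came from normalized qHTS data.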
* marks the source's active call; other numbers are inactive results; ? = inconclusive; · = no result given; [ ] = dose if it differs, or a comment. Unless noted, calls follow the shape of the dose curve; as a rule, active = well fitted curve in the direction sought with a large enough effect; inconclusive = small, poorly fitted or top-dose-only effect, or another doubt; inactive = no such curve, though single readings can be large; an effect the other way counts as inactive or inconclusive.

SMILES	LmPK inhibitor	FBPA Giardia inh	Cycloheximide cs	Shiga toxin inh	RE007 growth inh	TbPYK inhibitor
O=C(Cn1c(=O)n(-c2cccc(Cl)c2)c(=O)c2sc3ccccc3c21)N1CCCC1	·	·	·	·	·	7%
O=c1c(=O)n(-c2cccc(Cl)c2)ccn1Cc1cccc(F)c1	·	·	·	·	·	-5%
O=C(Cn1cccc1C(=O)c1ccccc1)NCc1ccc(F)cc1	-7%	3%	16*	9	-2%	-6%
Clc1ccc(CSc2nnc3ccccn23)c(Cl)c1	-5%	3%	60*	40*	21%	0%
c1ccc(Nc2nc(-c3cccnc3)nc3ccccc23)cc1	·	-4%	·	·	·	·
O=C1NC(c2ccccc2Br)=N/C1=C\c1ccco1	?	-22%	48*	125*	?	-3%
Cc1ccccc1CC1(CO)CCCN(C(=O)CCCN2CCCCC2=O)C1 (configuration not stated)	5%	-2%	17*	44	0%	3%
Cc1ccc(CNC(=O)Cn2cc(S(=O)(=O)Cc3ccccc3F)c3ccccc32)cc1	·	·	·	·	·	0%[15.4 µM]
CCCCc1n[nH]c(=S)n1Cc1ccccc1	0%	-4%	-3	-9	2%	?
CC1=C(C(N)=O)C(c2cccc(C)c2)n2nc(-c3cccc(C)c3)nc2N1 (configuration not stated)	·	·	·	·	·	-2%
Cn1c(C(=O)O)c(CC(=O)Nc2ccc3c(c2)OCCO3)c2ccccc21	0%	-6%	64*	147*	7%	2%
O=C(OC1CCCCC1)c1ccc(NC(=O)c2ccco2)cc1	2%	0%	36*	61*	-13%	1%
CC(Nc1cccc2ccccc12)C(=O)N/N=C/c1ccc([N+](=O)[O-])cc1 (configuration not stated)	4%	?	16	-36	-7%	2%
COc1cc(/C=N/NC(=O)/C(=C/c2ccccc2)CCO)ccc1O	-1%	2%	-3	-4	7%	1%
O=C(COC(=O)c1cc(=O)c2ccccc2o1)Nc1ccc2ccccc2c1	-2%	2%	11*	-22	3%	1%
Cc1c(Cl)cccc1NC(=O)C(=O)NCC(c1cccnc1)N1CCN(c2ccccc2)CC1 (configuration not stated)	·	·	·	·	·	1%
CC/C=C\CC[C@H](O)C1=CCCCC1=O	·	-1%[12.9 µM]	·	·	·	·
COc1cc(C=O)ccc1OCc1cccc(Br)c1	-8%	-1%	47*	70*	-17%	0%
CSCC[C@H](NC(=O)[C@H](CC(C)C)NC(=O)CCNC(=O)[C@@H](NC(=O)[C@H](Cc1ccccc1)NC(=O)[C@H](CO)NC(=O)[C@@H](N)CC(=O)O)C(C)C)C(N)=O	·	0%	-6	0	·	·
O=C(Nc1cccc(F)c1)NC1CCCCC1	-10%	-14%	32*	96*	-20%	?
COc1ccc(CNC(=O)Nc2cccc(Cl)c2)cc1	0%	·	43*	46*	-11%	6%
COc1ccc(CNC(=O)CCCc2cn(C)c3ccccc23)c(OC)c1	·	·	·	·	·	6%
COc1cc(SC)ccc1C(=O)OCC(=O)NC1CCCC1	0%	6%	54*	113*	19%	-4%
O=C(NCc1ccccc1)c1ccc([N+](=O)[O-])cc1	·	·	·	·	-5%[18.4 µM]	2%
COCC(=O)Nc1cc(C(=O)Nc2cccc(C)c2C)ccc1Cl	-7%	-3%	14*	18	-3%	-7%
SMILES	LmPK inhibitor	FBPA Giardia inh	Cycloheximide cs	Shiga toxin inh	RE007 growth inh	TbPYK inhibitor
CCC(C)NCC(=O)Nc1ccc(-c2nc3cc(NC(=O)CNC(C)CC)ccc3o2)cc1 (configuration not stated)	-5%	7%	-4	19	-6%	-8%
COc1cc(O)ccc1C(=O)CCc1ccc(O)cc1	-7%	18%	12*	16	-8%	-4%
Cc1sc(NC(=O)C2CCCCC2)c(C#N)c1-c1ccccc1	5%	-10%	57*	142*	-8%	-9%
O=C(Cc1ccc(Br)cc1)N1CCN(c2ccccc2O)CC1	5%	-6%	36*	95*	-11%	0%
Cc1ccc(S(=O)(=O)Oc2ccc3ccc(O)cc3c2)cc1	-2%	-6%	29*	·	2%	0%
COc1cccc(Nc2ncc3nc(CCc4ccccc4)c(=O)n(Cc4cccs4)c3n2)c1	·	2%	·	·	·	·
COc1ccc(CC(=O)Nc2ccc3nc(C)sc3c2)cc1OC	6%	4%	2	-1	-1%	-2%
CCCSc1nnc2n(-c3cccc(C)c3)c(=O)c3c4c(sc3n12)CCCC4	·	·	·	·	·	4%
C=CCNC(=O)c1cc(-c2ccc3c(c2)OCO3)on1	-8%	2%	35*	26	0%	18%
NS(=O)(=O)c1ccc(CNC(=S)NC2CCCC2)cc1	2%	2%	2	-11	-4%	3%
CCCCCOc1ccc(NC(=O)Cc2csc(C)n2)cc1	·	·	·	·	·	8%
COc1ccc(OCc2cccc(C(=O)Nn3cc([N+](=O)[O-])cn3)c2)cc1	-6%	2%	5	2	1%	1%
c1cn2cc(-c3ccc4c(c3)OCO4)nc2s1	?	-16%	46*	95*	-24%[3.69 µM]	·
CCN1/C(=C2\OC(=S)N(C)C2=O)Sc2ccccc21	1%	3%	14*	40*	-30%	1%
O=C(Cc1cccs1)Nc1nc(-c2ccc(F)cc2F)cs1	6%	-14%	12	53	-22%	1%
COc1ccc(-c2csc(-c3ccc(O)cc3)n2)cc1	9%	23%	52*	73*	15%	-7%
CC(C)Oc1ccc(C(=O)Nc2nc3ccccc3[nH]2)cc1	-23%	5%	25*	33	-21%	-12%
COc1ccc(-c2c(C#Cc3ccsc3)c3cc(-c4ccc(C(N)=O)cc4)ccc3n2C)cc1	·	·	·	·	11%	3%
Cc1cccc(NC2=C(NC(=O)c3ccccc3)C(=O)c3ccccc3C2=O)c1	3.5µM*	?	14*	30	-20%	16µM*
CC(=O)Nc1ccc2c(c1)nc(CCNC(=O)c1ccccc1)n2C	-4%	2%	-2	6	-13%	7%
CC(C)N(C)CCOC(=O)c1ccc2c(c1)OCCO2	-8%	1%	16*	47	-4%	-11%
CCOC(=O)CC1=C(C(=O)OCC)C(c2cccs2)C(C#N)=C(N)O1 (configuration not stated)	-1%	1%	-1	-5	-3%	-13%
CN=c1scc(C)n1/N=C/c1ccc(O)cc1O	-28%	-3%	25*	30*	?	-15%
